Source: PubChem BioAssay (EPA / NIEHS)
The source made the active and inactive calls. The calls were made as follows: active = hit-call score of the fitted dose curve at least 0.9, where 1 is the maximum; inactive = score below 0.9.

Key:
[1] = read-out: Macrophage colony-stimulating factor (MCSF), CSF1 (gene 1435); test: BSK_hDFCGF_MCSF: BioMAP Diversity Plus: hDFCGF Assay for Macrophage colony-stimulating factor (MCSF) Biomarker Activity (AID 2283060); conditions: primary human foreskin fibroblasts; actives raise or lower the signal
Procedure, shortened: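 M-CSF levels read by ELISA at 24 h post-dosing in human skin fibroblasts. Parallel cultures stained with SRB assessed cytotoxicity at the same time point; response fitted in both directions against the DMSO baseline.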

[2] = BSK_hDFCGF_SRB: Viability Assessment in the BioMAP Diversity Plus: hDFCGF Assay (AID 2283061); conditions: primary human foreskin fibroblasts;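 also: cells exposed to compound for 24 h before the read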
Procedure, shortened: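 Viability was read as total protein: after 10% TCA fixation, wells were stained with 0.1% sulforhodamine B and read at 560 nm. Primary human foreskin fibroblasts were dosed for 24 h, with bidirectional fitting versus DMSO.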

[3] = read-out: TIMP metallopeptidase inhibitor 1 (TIMP1), TIMP1 (gene 7076); test: BSK_hDFCGF_TIMP1: BioMAP Diversity Plus: hDFCGF Assay for TIMP metallopeptidase inhibitor 1 (TIMP1) Biomarker Activity (AID 2283062); conditions: primary human foreskin fibroblasts; actives raise or lower the signal
Procedure, shortened: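 TIMP-1 measured by ELISA 24 h after chemical dosing of primary human skin fibroblasts, with gain or loss fitted relative to DMSO. Parallel SRB staining (560 nm) monitored overt cytotoxicity.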

[4] = read-out: Monokine induced gamma interferon (MIG), CXCL9 (gene 4283); test: BSK_hDFCGF_MIG: BioMAP Diversity Plus: hDFCGF Assay for Monokine induced gamma interferon (MIG) Biomarker Activity (AID 2283063); conditions: primary human foreskin fibroblasts; actives raise or lower the signal
Procedure, shortened: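 Human primary foreskin fibroblasts in the hDFCGF system, exposed to test chemical for 24 h; MIG measured by ELISA. Bidirectional curve fitting against DMSO negative control as activity baseline.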

[5] = read-out: Matrix Metallopeptidase 1 (MMP1), MMP1 (gene 4312); test: BSK_hDFCGF_MMP1: BioMAP Diversity Plus: hDFCGF Assay for Matrix Metallopeptidase 1 (MMP1) Biomarker Activity (AID 2283064); conditions: primary human foreskin fibroblasts; actives raise or lower the signal
Procedure, shortened: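 Primary human foreskin fibroblasts exposed to chemicals for 24 h; MMP1 measured by ELISA. Cytotoxicity tracked by SRB staining in parallel cultures; bidirectional fit relative to DMSO.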

[6] = read-out: Vascular cell adhesion molecule 1 (VCAM1), VCAM1 (gene 7412); test: BSK_hDFCGF_VCAM1: BioMAP Diversity Plus: hDFCGF Assay for Vascular cell adhesion molecule 1 (VCAM1) Biomarker Activity (AID 2283065); conditions: primary human foreskin fibroblasts; actives raise or lower the signal;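 as to AC50: VCAM-1 protein level quantified by ELISA after 24 h chemical exposure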
Procedure, shortened: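 ELISA readout of VCAM-1 on human dermal fibroblast primary cultures, 24 h after chemical exposure. Gain or loss of signal fitted in both directions against DMSO baseline.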

[7] = read-out: Plasminogen activator inhibitor-1 (PAI1), SERPINE1 (gene 5054); test: BSK_hDFCGF_PAI1: BioMAP Diversity Plus: hDFCGF Assay for Plasminogen activator inhibitor-1 (PAI1) Biomarker Activity (AID 2283066); conditions: primary human foreskin fibroblasts; actives raise or lower the signal
Procedure, shortened: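 Human foreskin fibroblasts in the hDFCGF system were dosed with compound for 24 h; PAI-1 was quantified by ELISA. Bidirectional curve fitting used DMSO as negative control and baseline.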

[8] = read-out: Intercellular Adhesion Molecule 1 (ICAM1), ICAM1 (gene 3383); test: BSK_KF3CT_ICAM1: BioMAP Diversity Plus: KF3CT Assay for Intercellular Adhesion Molecule 1 (ICAM1) Biomarker Activity (AID 2283067); conditions: primary human keratinocytes with fibroblasts; actives raise or lower the signal
Procedure, shortened: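 Cell-surface ICAM-1 was measured by ELISA 24 h after dosing primary human skin keratinocytes co-cultured with fibroblasts. Parallel SRB staining tracked overt cytotoxicity. Gain or loss of signal was fitted relative to DMSO.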

[9] = read-out: Interferon-gamma inducible Protein 10 (IP10), CXCL10 (gene 3627); test: BSK_KF3CT_IP10: BioMAP Diversity Plus: KF3CT Assay for Interferon-gamma inducible Protein 10 (IP10) Biomarker Activity (AID 2283068); conditions: primary human keratinocytes with fibroblasts; actives raise or lower the signal
Procedure, shortened: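 In a primary skin co-culture of keratinocytes and fibroblasts, IP-10 is quantified by ELISA at 24 h after dosing. SRB staining of parallel wells monitors overt toxicity. Curves are fitted both directions against DMSO.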

[10] = BSK_KF3CT_SRB: Viability Assessment in the BioMAP Diversity Plus: KF3CT Assay (AID 2283069); conditions: primary human keratinocytes with fibroblasts;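 also: total protein by sulforhodamine B staining as a cytotoxicity measure; read 24 h after compound addition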
Procedure, shortened: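 Human keratinocyte and foreskin fibroblast co-culture exposed to chemical for 24 h. Total protein measured in parallel cultures by 0.1% sulforhodamine B staining after 10% TCA fixation, read at 560 nm; bidirectional fit relative to DMSO.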

[11] = read-out: Interleukin-1 alpha (IL1a), IL1A (gene 3552); test: BSK_KF3CT_IL1a: BioMAP Diversity Plus: KF3CT Assay for Interleukin-1 alpha (IL1a) Biomarker Activity (AID 2283070); conditions: primary human keratinocytes with fibroblasts; actives raise or lower the signal
Procedure, shortened: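 Primary human keratinocyte plus foreskin fibroblast co-culture, dosed and measured at 24 h in 96-well plates. IL-1a level quantified by ELISA; bidirectional fit relative to DMSO.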

[12] = read-out: TIMP metallopeptidase inhibitor 2 (TIMP2), TIMP2 (gene 7077); test: BSK_KF3CT_TIMP2: BioMAP Diversity Plus: KF3CT Assay for TIMP metallopeptidase inhibitor 2 (TIMP2) Biomarker Activity (AID 2283071); conditions: primary human keratinocytes with fibroblasts; actives raise or lower the signal
Procedure, shortened: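 Human primary keratinocyte/foreskin fibroblast co-culture dosed with chemical and sampled at 24 h. TIMP-2 levels quantified by ELISA; bidirectional fitting against DMSO negative control as baseline.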

[13] = read-out: Transforming growth factor beta 1 (TGFb1), TGFB1 (gene 7040); test: BSK_KF3CT_TGFb1: BioMAP Diversity Plus: KF3CT Assay for Transforming growth factor beta 1 (TGFb1) Biomarker Activity (AID 2283072); conditions: primary human keratinocytes with fibroblasts; actives raise or lower the signal
Procedure, shortened: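 Human keratinocyte plus foreskin fibroblast primary co-culture, dosed with chemical for 24 h. TGF-b1 quantified by ELISA. Activity fitted bidirectionally against DMSO negative control as baseline.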

[14] = read-out: C-C motif chemokine 2 (Homo sapiens) (UniProt P13500); test: BSK_KF3CT_MCP1: BioMAP Diversity Plus: KF3CT Assay for Monocyte Chemoattractant Protein 1 (MCP1/CCL2) Biomarker Activity (AID 2283073); conditions: primary human keratinocytes with fibroblasts; actives raise or lower the signal
Procedure, shortened: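 ELISA read-out of MCP-1, 24 h post-dose, in primary human skin keratinocytes co-cultured with fibroblasts. Parallel SRB staining monitors cytotoxicity; changes fitted both directions relative to DMSO.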

[15] = read-out: Matrix Metallopeptidase 9 (MMP9), MMP9 (gene 4318); test: BSK_KF3CT_MMP9: BioMAP Diversity Plus: KF3CT Assay for Matrix Metallopeptidase 9 (MMP9) Biomarker Activity (AID 2283074); conditions: primary human keratinocytes with fibroblasts; actives raise or lower the signal;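 as to AC50: MMP9 protein level quantified by ELISA in the co-culture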
Procedure, shortened: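 Human keratinocyte and foreskin fibroblast co-culture exposed to chemicals for 24 h; MMP9 biomarker measured by ELISA, bidirectional fitting relative to DMSO; cytotoxicity tracked by SRB total protein staining in parallel cultures.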

[16] = read-out: urokinase plasminogen activator (uPA), PLAU (gene 5328); test: BSK_KF3CT_uPA: BioMAP Diversity Plus: KF3CT Assay for urokinase plasminogen activator (uPA) Biomarker Activity (AID 2283075); conditions: primary human keratinocytes with fibroblasts; actives raise or lower the signal
Procedure, shortened: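 Primary human keratinocyte/foreskin fibroblast co-culture exposed to chemical; uPA measured by ELISA at 24 h. Bidirectional fit versus DMSO, with parallel SRB total-protein staining for cytotoxicity.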

CD40, CD40 (gene 958) = test: BSK_LPS_CD40: BioMAP Diversity Plus: LPS Assay for CD40 Biomarker Activity (AID 2283076); conditions: primary human HUVEC with PBMC; actives raise or lower the signal
Procedure, shortened: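 In the LPS system of human endothelial cells with peripheral blood mononuclear cells, CD40 levels were read by ELISA 24 h post-treatment. Signal changes in either direction were fitted against the DMSO baseline, with parallel SRB protein staining.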

[17] = read-out: E-selectin (Homo sapiens) (UniProt P16581); test: BSK_LPS_Eselectin: BioMAP Diversity Plus: LPS Assay for Eselectin Biomarker Activity (AID 2283077); conditions: primary human HUVEC with PBMC; actives raise or lower the signal
Procedure, shortened: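 E-selectin ELISA on LPS-stimulated endothelial cell/PBMC co-cultures, read 24 h post-treatment; gains and losses fitted against DMSO. Parallel SRB staining (0.1% SRB after 10% TCA fixation, 560 nm) flags overt cytotoxicity.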

[18] = read-out: Interleukin-8 (IL8), CXCL8 (gene 3576); test: BSK_LPS_IL8: BioMAP Diversity Plus: LPS Assay for Interleukin-8 (IL8) Biomarker Activity (AID 2283078); conditions: primary human HUVEC with PBMC; actives raise or lower the signal
Procedure, shortened: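 ELISA read-out of IL-8 after 24 h chemical treatment of LPS-activated endothelial/PBMC human primary co-cultures. Changes either up or down relative to DMSO; overt cytotoxicity checked by sulforhodamine B staining in parallel wells.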

[19] = BSK_LPS_SRB: Viability Assessment in the BioMAP Diversity Plus: LPS Assay (AID 2283079); conditions: primary human HUVEC with PBMC;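 also: total protein by sulforhodamine B absorbance as a cytotoxicity measure; measured one day after compound addition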
Procedure, shortened: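 SRB viability endpoint: cells fixed with 10% TCA, stained with 0.1% SRB, read at 560 nm, 24 h post-dose. HUVEC/PBMC co-culture; signal change in either direction scored relative to DMSO.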

Measured: AC50

Sequence of E-selectin (Homo sapiens) (P16581 whole entry, looked up): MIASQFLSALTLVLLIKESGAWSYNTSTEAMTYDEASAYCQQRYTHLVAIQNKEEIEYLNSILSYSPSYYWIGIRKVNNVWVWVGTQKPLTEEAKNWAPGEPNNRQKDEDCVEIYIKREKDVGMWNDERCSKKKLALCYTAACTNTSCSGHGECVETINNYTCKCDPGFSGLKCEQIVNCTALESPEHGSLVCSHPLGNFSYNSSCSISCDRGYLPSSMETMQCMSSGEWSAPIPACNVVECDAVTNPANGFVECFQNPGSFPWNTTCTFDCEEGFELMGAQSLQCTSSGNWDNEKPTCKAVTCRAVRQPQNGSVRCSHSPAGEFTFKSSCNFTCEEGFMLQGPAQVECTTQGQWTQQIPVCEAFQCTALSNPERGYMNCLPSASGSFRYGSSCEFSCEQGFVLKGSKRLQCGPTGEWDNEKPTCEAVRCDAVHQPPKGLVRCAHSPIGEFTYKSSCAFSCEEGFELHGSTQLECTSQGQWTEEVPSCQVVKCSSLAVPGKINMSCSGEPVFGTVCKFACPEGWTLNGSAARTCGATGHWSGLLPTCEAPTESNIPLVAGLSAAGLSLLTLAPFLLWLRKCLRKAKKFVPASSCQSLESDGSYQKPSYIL

CC(C1CC1)C(O)(Cn1cncn1)c1ccc(Cl)cc1 (stereo not drawn)
inactive: all assays above

CCOP(=O)(NC(C)C)Oc1ccc(SC)c(C)c1 (stereo not drawn)
not listed: [9]
inactive: all other assays above

CC[C@H](C)[C@H]1O[C@]2(C=C[C@@H]1C)C[C@@H]1C[C@@H](C/C=C(\C)[C@@H](O[C@H]3C[C@H](OC)[C@@H](O[C@H]4C[C@H](OC)[C@@H](NC)[C@H](C)O4)[C@H](C)O3)[C@@H](C)/C=C/C=C3\CO[C@@H]4[C@H](O)C(C)=C[C@@H](C(=O)O1)[C@]34O)O2
active: [1] 2.85 µM | [2] 3.85 µM | [3] 4.4 µM | [4] 5.27 µM | [5] 6.78 µM | [6] 4.8 µM | [7] 2.08 µM | [8] 9.03 µM | [10] 6.31 µM | [11] 5.84 µM | [12] 8.99 µM | [13] 10.8 µM | [14] 7.96 µM | [15] 6.21 µM | [16] 9.27 µM | CD40, CD40 (gene 958) 1.86 µM | [17] 5.98 µM | [18] 5.57 µM | [19] 5.52 µM
